# Measured values: PMC5540273 (PLoS ONE, 2017)
# Tests used:
# Conditions in all cases: concentration: 1 μM, replicates: in singlicate; n = 1
# FAK = test system: T1, FAK
# T1 construct: gene PTK2
# FER = test system: FER
# FES = test system: FES
# FGFR1 = test system: FGFR1
# FGFR2 = test system: FGFR2
# FGFR3 = test system: FGFR3
# FGFR4 = test system: FGFR4
# FGR = test system: FGR
# FLT1 = test system: FLT1
# FLT3-autoinhibited = test system: FLT3-autoinhibited
# FLT3 = test system: FLT3
# FLT4 = test system: FLT4
# FRK = test system: FRK
# FYN = test system: FYN
# GAK = test system: GAK
# GCN2(Kin.Dom.2,S808G) = test system: T2, GCN2(Kin.Dom.2,S808G)
# T2 construct: gene EIF2AK4
# GRK1 = test system: GRK1
# GRK2 = test system: T3, GRK2
# T3 construct: gene ADRBK1
# GRK3 = test system: T4, GRK3
# T4 construct: gene ADRBK2
# GRK4 = test system: GRK4
# 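Further: KINOMEscan kinase panel screen.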
Compound,%Inh (FAK),%Inh (FER),%Inh (FES),%Inh (FGFR1),%Inh (FGFR2),%Inh (FGFR3),%Inh (FGFR4),%Inh (FGR),%Inh (FLT1),%Inh (FLT3-autoinhibited),%Inh (FLT3),%Inh (FLT4),%Inh (FRK),%Inh (FYN),%Inh (GAK),"%Inh (GCN2(Kin.Dom.2,S808G))",%Inh (GRK1),%Inh (GRK2),%Inh (GRK3),%Inh (GRK4)
CC(=O)Nc1nc2cnc(Nc3cc(NC(=O)c4cccc(CCC#N)c4)ccc3C)nc2s1,7%,0%,17%,9%,22%,17%,0%,21%,30%,5%,0%,30%,83%,4%,7%,0%,0%,0%,0%,0%
COc1cccc(-c2cc(-c3c[nH]nc3-c3ccccn3)ccn2)c1 [GW680338],0%,0%,9%,0%,0%,1%,6%,19%,3%,0%,0%,83%,10%,11%,75%,7%,1%,0%,14%,0%
COc1ccc(Nc2nccc(NCCNC(=O)Nc3ccccc3F)n2)cc1 [GSK1379901],0%,35%,26%,0%,44%,6%,10%,36%,32%,0%,0%,6%,13%,0%,0%,2%,0%,0%,26%,0%
O=C(Nc1ccc2c(c1)OCO2)NC1CCN(c2ccnc(Nc3ccc(F)cc3)n2)C1 (centres unmarked) [GSK1379724],0%,7%,15%,0%,0%,7%,7%,11%,19%,0%,0%,0%,11%,9%,0%,6%,0%,0%,93.7%,0%
Cn1ccc2ncnc(Oc3ccc(Nc4nc5ccccc5[nH]4)cc3)c21,0%,0%,0%,3%,0%,0%,0%,9%,0%,0%,0%,0%,0%,0%,0%,0%,4%,0%,0%,9%
COc1ccc2nc(-c3cccc(C)n3)nc(Nc3ccncc3)c2c1 [GSK204919],0%,14%,17%,0%,7%,20%,20%,27%,28%,3%,0%,5%,9%,13%,8%,0%,0%,0%,43%,0%
Clc1cc(Cl)cc(Nc2ccnc(Nc3cc(Cl)cc(Cl)c3)n2)c1 [GSK175726],0%,13%,9%,0%,50%,22%,6%,46%,16%,0%,0%,0%,45%,8%,30%,0%,100%,0%,7%,0%
COc1cc2ncn(-c3cc(OCC4CCCO4)c(C(N)=O)s3)c2cc1OC (centres unmarked) [GSK204607],0%,9%,11%,0%,0%,24%,0%,29%,20%,0%,0%,36%,17%,33%,53%,0%,0%,0%,16%,0%
NC(=O)c1nnc2ccccc2c1N,12%,0%,4%,41%,7%,90%,0%,21%,7%,16%,15%,5%,0%,0%,24%,13%,12%,67%,13%,28%
Cl.O=C(Nc1cccc(-c2nn3ncccc3c2-c2ccnc(Nc3cccnc3)n2)c1)c1c(F)cccc1F [GSK312879],0%,10%,11%,8%,0%,23%,8%,40%,45%,4%,0%,9%,15%,21%,8%,0%,20%,0%,27%,0%
